According to article PMC5540273 (PLoS ONE, 2017):

Columns and labels:
Details in all cases: concentration: 1 μM,replicates: in singlicate; n = 1
MAP3K15 = tested on: MAP3K15
MAP3K1 = tested on: MAP3K1
MAP3K2 = tested on: MAP3K2
MAP3K3 = tested on: MAP3K3
MAP3K4 = tested on: MAP3K4
MAP4K2 = tested on: MAP4K2
MAP4K3 = tested on: MAP4K3
MAP4K4 = tested on: MAP4K4
MAP4K5 = tested on: MAP4K5
MAPKAPK2 = tested on: MAPKAPK2
MAPKAPK5 = tested on: MAPKAPK5
MARK1 = tested on: MARK1
MARK2 = tested on: MARK2
MARK3 = tested on: MARK3
MARK4 = tested on: MARK4
MAST1 = tested on: MAST1
MEK1 = tested on: T1, MEK1
T1 construct: gene MAP2K1

MEK2 = tested on: T2, MEK2
T2 construct: gene MAP2K2

MEK3 = tested on: T3, MEK3
T3 construct: gene MAP2K3

MEK4 = tested on: T4, MEK4
T4 construct: gene MAP2K4
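Further: KINOMEscan kinase panel screen.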

Row | Structure (SMILES) | %Inh (MAP3K15) | %Inh (MAP3K1) | %Inh (MAP3K2) | %Inh (MAP3K3) | %Inh (MAP3K4) | %Inh (MAP4K2) | %Inh (MAP4K3) | %Inh (MAP4K4) | %Inh (MAP4K5) | %Inh (MAPKAPK2) | %Inh (MAPKAPK5) | %Inh (MARK1) | %Inh (MARK2) | %Inh (MARK3) | %Inh (MARK4) | %Inh (MAST1) | %Inh (MEK1) | %Inh (MEK2) | %Inh (MEK3) | %Inh (MEK4)
1 | C[C@@H](Oc1cc(-n2cnc3cc(-c4cnn(C)c4)ccc32)sc1C(N)=O)c1ccccc1Cl [GSK580432] | 12% | 90.6% | 20% | 20% | 37% | 60% | 93.8% | 32% | 98.9% | 0% | 0% | 63% | 61% | 82% | 59% | 0% | 0% | 0% | 0% | 18%
2 | Cc1ccn2nc(-c3ccc(F)cc3)c(-c3ccncc3)c2c1.Cl [GW457859] | 0% | 0% | 0% | 0% | 0% | 2% | 0% | 14% | 0% | 15% | 0% | 0% | 0% | 0% | 0% | 64% | 0% | 48% | 0% | 0%
3 | O=c1[nH]cc(-c2ccc(O)cc2)c2sc(-c3ccncc3)cc12 [GSK1033723] | 0% | 13% | 7% | 0% | 0% | 0% | 0% | 0% | 0% | 0% | 0% | 0% | 0% | 0% | 1% | 0% | 0% | 0% | 0% | 0%
4 | CC(C(=O)NC1CCN(c2ccnc(Nc3ccc(F)cc3)n2)C1)c1ccc(Cl)cc1 (centres unmarked) [GSK1379713] | 0% | 0% | 0% | 0% | 17% | 0% | 0% | 12% | 4% | 26% | 18% | 0% | 0% | 0% | 1% | 11% | 0% | 0% | 0% | 10%
5 | COc1cc2c(Nc3ccc(NC(=O)c4ccccc4)cc3)ncnc2cc1OCCCN1CCOCC1 [GSK301329] | 0% | 9% | 11% | 0% | 47% | 0% | 6% | 11% | 63% | 23% | 0% | 0% | 0% | 0% | 0% | 0% | 86% | 86% | 0% | 5%
6 | CS(=O)(=O)Nc1ccc(-c2ccnc3[nH]ccc23)cc1 [GSK993273] | 37% | 18% | 58% | 32% | 0% | 30% | 44% | 2% | 0% | 0% | 0% | 0% | 0% | 0% | 6% | 0% | 60% | 71% | 43% | 67%
7 | Cc1cccc2c(-c3ccncc3)c(-c3ccc(F)cc3)nn12.Cl [GW461487] | 100% | 13% | 19% | 0% | 20% | 0% | 0% | 9% | 0% | 0% | 0% | 0% | 0% | 0% | 0% | 0% | 39% | 0% | 0% | 52%
8 | Cl.c1ccc(Oc2ccc(Nc3ccnc4cc(-c5ccc(CN6CCNCC6)o5)ccc34)cc2)nc1 [GW567142] | 3% | 1% | 0% | 0% | 0% | 0% | 0% | 0% | 13% | 0% | 0% | 0% | 0% | 39% | 0% | 0% | 87% | 90.9% | 0% | 19%
9 | CS(=O)c1ccc(-c2coc3ccc(-c4n[nH]c(=O)o4)cc23)cc1 (centres unmarked) | 37% | 0% | 0% | 11% | 5% | 2% | 1% | 0% | 0% | 0% | 11% | 15% | 23% | 0% | 22% | 6% | 17% | 18% | 25% | 43%
10 | NC(=O)c1ccc(-c2cc3ncnc(SCC(=O)O)c3s2)cc1 | 0% | 0% | 0% | 0% | 0% | 0% | 0% | 5% | 1% | 0% | 0% | 0% | 8% | 0% | 0% | 0% | 0% | 34% | 9% | 0%
11 | COC(=O)c1cccc(NC(=O)NC2CCN(c3ccnc(Nc4cc(OC)c(OC)c(OC)c4)n3)C2)c1 (centres unmarked) [GSK1379767] | 0% | 0% | 0% | 0% | 7% | 0% | 3% | 15% | 35% | 0% | 0% | 0% | 0% | 0% | 7% | 15% | 0% | 17% | 0% | 26%
12 | CN(c1ccc2c(c1)nc(NCc1ccc(F)cc1)n2C)c1ccnc(Nc2ccc(CS(C)(=O)=O)cc2)n1.Cl [GW813244] | 24% | 26% | 31% | 23% | 2% | 0% | 40% | 10% | 11% | 0% | 0% | 0% | 0% | 0% | 8% | 19% | 14% | 37% | 27% | 40%
13 | c1ccc(Oc2ccc(Nc3ccnc4ccc(-c5ccccn5)cc34)cc2)cc1 [GW407034] | 0% | 14% | 14% | 0% | 17% | 0% | 11% | 21% | 13% | 24% | 0% | 0% | 0% | 0% | 0% | 2% | 85% | 66% | 0% | 16%
14 | FC(F)(F)c1cc(Br)cc(Nc2nccc(-c3cnn4ncccc34)n2)c1 [GW810578] | 0% | 3% | 14% | 29% | 15% | 41% | 7% | 0% | 18% | 0% | 0% | 0% | 0% | 0% | 0% | 45% | 3% | 14% | 90.3% | 21%
15 | C[C@@H](Oc1cc(-n2cnc3cc(-c4ccncc4)ccc32)sc1C(N)=O)c1ccccc1Cl [GSK479719] | 18% | 91.9% | 10% | 1% | 13% | 24% | 65% | 13% | 85% | 0% | 0% | 0% | 100% | 1% | 12% | 0% | 0% | 0% | 0% | 37%
16 | Cc1ccc(CC(=O)N2CCc3cc(-c4cn(C)c5ncnc(N)c45)ccc32)cc1 [GSK2634758] | 0% | 10% | 55% | 22% | 90.3% | 3% | 96.7% | 0% | 77% | 6% | 0% | 2% | 0% | 0% | 12% | 8% | 0% | 0% | 0% | 22%
17 | O=C(NOCC1CC1)c1cc(Br)c(F)c(F)c1Nc1ccc(I)cc1Cl | 0% | 0% | 0% | 0% | 0% | 0% | 0% | 0% | 0% | 0% | 0% | 0% | 13% | 0% | 0% | 0% | 31% | 58% | 15% | 0%
18 | CN(c1cccc(CNc2nc(Nc3ccc4c(c3)CC(=O)N4)ncc2C(F)(F)F)c1)S(C)(=O)=O | 0% | 0% | 44% | 11% | 3% | 0% | 18% | 34% | 0% | 0% | 0% | 47% | 39% | 66% | 56% | 0% | 0% | 43% | 62% | 35%
19 | Cn1ccc2ncnc(Oc3ccc(NC(=O)Nc4ccnc(C(F)(F)F)c4)c(Cl)c3)c21 | 0% | 0% | 0% | 6% | 0% | 0% | 3% | 0% | 0% | 1% | 0% | 0% | 0% | 0% | 0% | 0% | 4% | 15% | 8% | 0%
